Rows were chosen to be rich in hits. Some 2.4% of all compounds tested hit in one or more screens of this group.
D2 antag – antagonists of human D2 dopamine receptor. HEK293 TREx D2 cells, calcium flux, dopamine EC80. actives 2% (n = 340,000). AID 485344. inhibition, % at 10 µM. P14416; in the data active = inhibition above about 30%; inactive = below that, where a call was filed; note: 0% is about no effect
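Read-out: kinetic calcium fluorescence (1 cycle/s) in inducible HEK293 T-REx D2 cells after an EC80 dopamine addition that followed 180 s compound preincubation. Loss of the dopamine response indicates antagonism.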
D2 ag-1 – agonists of human D2 dopamine receptor (beta-arrestin); activation, % (no concentration beside the values); actives 0.084% (n = 360,000); P14416; DiscoveRx PathHunter D2 beta-arrestin, luminescence, 90 min; 100% = 57 uM dopamine signal; in the data active = activation above about 40%; inconclusive = between about 15% and that limit
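DiscoveRx PathHunter D2 beta-arrestin cells (2,100/well) attached overnight, then compound-stimulated 90 min at 37 C in HBSS/10 mM HEPES/0.1% Tween-20 buffer; beta-galactosidase complementation read by luminescence after 1 h at ambient temperature. Dopamine 57 uM final (EC100) as control.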
D2 PAM-1 – positively modulates the human D2 dopamine receptor allosterically | potentiation, % at 10 µM | AID 485347 | HEK293 T-REx D2, calcium flux, EC20 dopamine potentiation | actives 0.34% (n = 340,000);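 active = potentiation over 3 SD above the plate norm, cut at about 30% in these data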; note: 0% is about no effect
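Using a no-wash calcium dye in inducible, force-coupled HEK293 Trex cells expressing D2, we tracked fluorescence each second for 180 s after compound, then for 180 s after EC20 dopamine to detect augmented signalling.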
D2 ag-2 – D2 dopamine receptor (human) agonism. actives 0.53% (n = 340,000). activation, % at 2 µM. P14416. HEK293 T-REx D2 cells, calcium flux agonist mode. AID 485358;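 active = activation over 3 SD above normal in the single-dose calcium agonist read, cut at about 30% in these data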; note: 0% is about no effect
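Tetracycline-induced HEK293 Trex cells with D2 receptor force-coupled to calcium signaling, plated overnight at 30 C and loaded with no-wash calcium dye. Calcium flux read kinetically for 180 s after compound addition; responses flag agonists.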
D2 PAM-2 – positive allosteric modulators of human D2 dopamine receptor | DiscoveRx D2 beta-arrestin cells, luminescence, 90 min; 100% = 57 uM dopamine signal | actives 0.23% (n = 360,000) | potentiation, % (no concentration beside the values); in the data active = potentiation above about 50%; inconclusive = mostly about 30% to 49%
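PathHunter D2 cells, attached overnight at 37 deg C, received compound in DMSO plus dopamine at EC20 (50 nM final) for 90 min at 37 deg C. Beta-arrestin recruitment was read as luminescence after 1 h with detection reagent at ambient temperature.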
D3 arrestin ag – D3 receptor agonism confirmed, beta-arrestin readout; shares compounds with D2 ag-2; DiscoveRx D3 beta-arrestin cells, luminescence, 90 min; Potency, µM (highest dose often 76.9 µM), for inactives: at the top dose activation, actives largely listed as activators; actives 4% (n = 2,300);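 note: potency is the fitted concentration of half-maximal effect; 100% = dopamine control response; nearly all actives have a fitted effect of over 70% in size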
Target sequence (P35462 whole entry, looked up): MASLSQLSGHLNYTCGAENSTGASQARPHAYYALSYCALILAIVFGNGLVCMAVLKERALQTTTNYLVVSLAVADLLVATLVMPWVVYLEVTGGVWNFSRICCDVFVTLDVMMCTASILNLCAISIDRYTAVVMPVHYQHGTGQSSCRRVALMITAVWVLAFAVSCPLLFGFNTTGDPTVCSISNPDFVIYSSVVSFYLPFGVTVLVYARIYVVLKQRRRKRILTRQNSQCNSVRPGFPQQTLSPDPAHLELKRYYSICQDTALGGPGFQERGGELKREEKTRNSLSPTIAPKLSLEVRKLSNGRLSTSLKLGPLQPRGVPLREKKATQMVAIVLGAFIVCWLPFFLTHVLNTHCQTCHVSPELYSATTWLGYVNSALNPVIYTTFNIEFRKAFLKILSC
D2 ag-3 – counter-screen for D3 agonists: human D2 dopamine receptor agonism; shares compounds with D2 ag-2; DiscoveRx PathHunter D2 beta-arrestin, luminescence, 90 min; response scale: percent relative to full dopamine signal; Potency, µM (doses to about 76.9 µM), without a hit: top-dose activation, hits mostly activators; actives 5.9% (n = 2,300); note: potency is the fitted concentration of half-maximal effect; % of control where 0% means no effect; nearly all actives have a fitted effect of over 70% in size
Numbers without * were called inactive; ? = inconclusive; . = not tested or not shown. Unless noted, calls come from the whole dose curve; as a rule, active = well fitted activation curve with a large enough effect; inconclusive = small, poorly fitted or top-dose-only effect; inactive = flat fitted curve, though single readings scatter.

SMILES | D2 antag | D2 ag-1 | D2 PAM-1 | D2 ag-2 | D2 PAM-2 | D3 arrestin ag | D2 ag-3
CCOC(=O)CNC(=O)c1ccc2c(c1)OCCO2 | -3 | -2 | -7 | 0 | -3 | . | .
O=C(CCN1CCN(c2ccccn2)CC1)Nc1ccc(F)cc1 | 67* | 12 | -24 | 69* | -17 | ? | 29%
NC[C@H](Cc1ccccc1)NCCCCC1CCCCC1 | -3 | -2 | -18 | 33* | -9 | 2% | 10%
COc1ccccc1NC(=O)NCCCN1CCN(c2cccc(Cl)c2)CC1 | 63* | -4 | -24 | 49* | -15 | 3% | 10%
Cc1ccccc1NC(=O)c1c(NC(=O)Cc2ccccc2)sc2c1CCC2 | . | . | 9 | -1 | . | . | .
Cc1cccc(NC(=O)c2nc[nH]c2C(=O)N(C)Cc2ccccc2)c1 | 29 | -8 | -21 | -1 | -19 | 0% | -4%
CCN1C[C@@H]2[C@@H]3C(=O)N(Cc4ccccc4)C(=O)[C@@H]3[C@](C)(C1=O)N2C(=O)c1ccc(F)cc1 | . | -2 | . | . | -8 | . | .
COc1ccc(-n2c(O)c(/C=N/NS(=O)(=O)c3ccc(C)cc3)c3ccccc3c2=O)cc1OC | 15 | -4 | 1 | 20 | -2 | . | .
Cc1cccc(N2CCN(C(=O)C3CCN(Cc4nc(-c5ccc(Cl)cc5)oc4C)CC3)CC2)c1C | . | . | 1 | -1 | . | . | .
O=C(NCCCN1CCOCC1)c1cccc(S(=O)(=O)N2CCN(c3ccccc3)CC2)c1 | -13 | -8 | 13 | 0 | -23 | . | .
COc1ccccc1C(C)NS(=O)(=O)c1cccs1 (configuration not stated) | -2 | . | -5 | 0 | . | . | .
Cc1[nH]n(-c2ccccc2)c(=O)c1C1(C(F)(F)F)C(=O)N(c2ccc(F)cc2)C2=C1C(=O)CC(C)(C)C2 (configuration not stated) | 11 | 1 | -10 | 5 | -15 | 12% | -6%
COc1ccc(CCNC(=O)c2csc3c2CCCCC3)c(OC)c1 | . | . | -4 | 2 | . | . | .
CCC(=O)Oc1ccc(C(=O)Nc2ccc3c(c2)OCO3)cc1 | 17 | 6 | 2 | -1 | -6 | 2% | 1%
COc1ccc(-c2cc(C(F)(F)F)n3nc(C(N)=O)cc3n2)cc1 | . | 0 | . | . | 10 | . | .
CCOc1ccc2oc(C(=O)NC3CCN(Cc4ccccc4)CC3)c(C)c2c1 | -12 | -5 | -17 | 0 | -14 | . | .
Cc1cc(=O)oc(C)c1C(=O)NCCCN1CCN(c2ccccc2F)CC1 | 47* | 6 | -33 | 58* | -10 | ? | 9%
CCCCC1=CC2=C(c3ccco3)C(=O)C(C)(OC(=O)c3ccc(OC)cc3)C(=O)C2=CN1Cc1ccccc1 (configuration not stated) | 5 | 3 | -7 | 0 | 10 | . | .
COc1ccc(CCN2C(=O)CN=C2Nc2ccc(F)cc2)cc1OC | 6 | -3 | -2 | -1 | -4 | . | .
COc1ccc(Cl)cc1C(=O)NCCCN1CCOCC1 | -14 | 1 | -3 | 0 | -11 | . | .
COc1cccc(-n2cc(CNCc3cn(C)nc3-c3ccccc3F)cn2)c1 | 85* | 66* | -22 | 79* | 24 | 6.3µM* | 13µM*
CCCCOc1ccccc1NC(=O)Cn1c(-c2cncs2)nc2ccccc21 | . | . | -3 | . | . | . | .
CN(C)CCNc1ncnc2c1sc1nc(N3CCCC3)c3c(c12)CC(C)(C)OC3 | -1 | 0 | -18 | 2 | -18 | . | .
CCOC(=O)c1cccnc1SCc1cc(=O)n2ccccc2n1 | 7 | 1 | 3 | -1 | -8 | . | .
COc1ccc(N2CCN(C(=O)CCCNC(=O)Cn3cnc4sc(C)c(C)c4c3=O)CC2)cc1 | -4 | -4 | -22 | 44* | -8 | -1% | 6%
SMILES | D2 antag | D2 ag-1 | D2 PAM-1 | D2 ag-2 | D2 PAM-2 | D3 arrestin ag | D2 ag-3
COc1ccc(N(CC(=O)NCCOc2ccccc2)S(=O)(=O)c2ccc(C)cc2)cc1 | -9 | 0 | -4 | 26 | -11 | -1% | 14%
CCN(CC)CCNC(=O)c1ccc(Cn2c(SCc3ccccc3)nc3cccnc32)cc1 | . | . | 2 | 1 | . | . | .
O=C(NCCCN1CCN(c2cccc(Cl)c2)CC1)C1CCC(=O)N1Cc1ccccc1Cl (configuration not stated) | 40* | 2 | -23 | 50* | -49 | 6% | ?
COC(=O)CN(C)C(=O)CC1C(=O)NCCN1CC(C)(C)C (configuration not stated) | -3 | -2 | -12 | 40* | -3 | -5% | -1%
C=CCn1c(SCC(C)=O)nc2scc(-c3ccc(C)o3)c2c1=O | -6 | 1 | 23 | -2 | -8 | . | .
Nc1nonc1-n1nnc(C(=O)N/N=C/c2ccc(F)cc2)c1-c1ccc2c(c1)OCO2 | . | -5 | . | . | -3 | 3% | -3%
CCc1ccc(CN2CCN(c3ncccn3)CC2)cc1 | 95* | 75* | -19 | 77* | ? | ? | 0.56µM*
Cc1ccc(NC(=O)CSc2ccc(-c3cccs3)nn2)cc1Cl | . | . | 4 | 0 | . | . | .
COc1cccc2sc(N(Cc3cccnc3)C(=O)COc3ccccc3)nc12 | . | . | -11 | . | . | . | .
Cc1ccc(C(=O)COC(=O)C(Cc2c[nH]c3ccccc23)NC(=O)c2ccc(C(C)(C)C)cc2)cc1 (configuration not stated) | . | . | 0 | 0 | . | . | .
CCc1ccc(OCC(=O)Nc2ccc(-c3nc4ncccc4o3)cc2)cc1 | . | . | -6 | 0 | . | . | .
CCN1CCc2c(sc(-n3cccc3)c2C(C)NC(=O)Nc2ccccc2C)C1 (configuration not stated) | . | . | -10 | 2 | . | . | .
COc1ccccc1CNC(=O)Cc1ccc(C)cc1 | -19 | 2 | -2 | 0 | -6 | . | .
O=C(NCC1CCCO1)c1cn(Cc2ccccc2)nc1-c1ccc(Cl)cc1 (configuration not stated) | -11 | 3 | -14 | 0 | 0 | . | .
O=C(CN1CCN(c2ccccn2)CC1)Nc1cccc(F)c1 | -19 | 4 | -5 | 27 | -4 | 3% | -1%
CC1(C)OC(=O)C=C[C@]2(C)[C@H]3CC[C@@]4(C)[C@H](C(=O)O)OC(=O)[C@H]5O[C@]54[C@]3(C)C(=O)C[C@@H]12 | 11 | -2 | 16 | 0 | -9 | -5% | -4%
